# Among all 96,000 compounds or so, about 20,000 (21%) were called active. Only a sample is shown. A number with no mark means an inactive call.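 Rule for the calls: active = CYP2C19 inhibition above a set limit at 5 µM in the primary screen (cut at about 50% in these data); inactive = the rest.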
# Molecular target: Cytochrome P450 2C19 (Homo sapiens) (UniProt P33261)
# Assay: blockers of cytochrome P450 2C19 activity – biochemical, luminescence, ADME assay, primary screen (AID 778);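 note: plate controls were negative control wells for no effect and 2.5 mM tranylcypromine positive control for full effect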
# Conditions: CYP2C19 Supersomes, luciferin-H EGE luminescence, 30 min; at 5 µM; hits give high values
# Cytochrome P450 2C19 (Homo sapiens), sequence (P33261 whole entry, looked up): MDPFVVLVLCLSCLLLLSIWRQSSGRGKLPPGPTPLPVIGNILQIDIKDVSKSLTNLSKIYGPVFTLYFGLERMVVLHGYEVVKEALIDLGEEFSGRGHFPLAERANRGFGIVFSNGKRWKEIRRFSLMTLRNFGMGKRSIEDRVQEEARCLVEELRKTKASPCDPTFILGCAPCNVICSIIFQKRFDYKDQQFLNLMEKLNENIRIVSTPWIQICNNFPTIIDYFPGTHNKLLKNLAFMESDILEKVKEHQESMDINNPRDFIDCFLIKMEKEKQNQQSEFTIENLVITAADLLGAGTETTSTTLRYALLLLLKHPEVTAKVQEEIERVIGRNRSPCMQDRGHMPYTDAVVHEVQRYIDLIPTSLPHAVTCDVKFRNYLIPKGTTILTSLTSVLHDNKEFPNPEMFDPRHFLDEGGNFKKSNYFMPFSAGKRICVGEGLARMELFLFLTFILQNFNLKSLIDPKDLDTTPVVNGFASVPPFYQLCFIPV
row,Structure (SMILES),inhibition
1,COc1ccc(-n2c(SCC(=O)Nc3sc4c(c3C#N)CCCC4)nnc2-c2ccc(O)cc2)cc1,26.8%
2,CCOC(=O)CSc1nc2sc3c(c2c(=O)[nH]1)CC(C)(C)OC3,67.6% (active)
3,C=CCn1c(SCC(=O)c2c(N)n(C)c(=O)n(C)c2=O)nc2sc(CC)cc2c1=O,1.3%
4,Cc1ccc(SCc2cc(=O)[nH]c(N3CCCCC3)n2)cc1,30.5%
5,Cc1ccc(CN2C(=O)CCC2C(=O)NCCCN2CCCCC2C)cc1 (centres undefined),8.1%
6,CC(=O)c1cc(-c2ccccc2)[nH]c1N1CCCC1,10.4%
7,O=C(Nc1ccccc1N1CCCCC1)c1ccc2nccnc2c1,6.8%
8,O=C1c2ccccc2C2=Nc3ccccc3SC(c3ccccc3F)C12 (centres undefined),8%
9,CC1(C)CC(=O)C(C2=NC(C)(C)Cc3ccccc32)=C(O)C1,13.7%
10,CCOC(=O)N1CCN(CC(=O)n2c(C)c(C)c3ccccc32)CC1,37.1%
11,CC12C(=O)N(n3cnnc3)C(=O)C1C1C=CC2C1 (centres undefined),-13.7%
12,Cc1ccc(S(=O)(=O)/N=C(\CN2CCOCC2)N2CCOCC2)cc1,-1.3%
13,Cc1nn(-c2ncc(C(F)(F)F)cc2Cl)c(=O)n1-c1ccccc1,23.9%
14,CC1Cc2cc(/C(O)=C3\C(=O)C(=O)N(CCN4CCOCC4)C3c3ccccc3F)ccc2O1 (centres undefined),-2.6%
15,Cn1c(C(=O)NCCc2ccsc2)cc2c(=O)n(C)c3ccccc3c21,11.7%
16,CCC(Sc1nncn1C)C(=O)Nc1nnc(-c2ccc(Cl)cc2)s1 (centres undefined),17.4%
17,CC(=O)NNc1cc(=O)c2c(=O)n(C)c(=O)n(C)c2[nH]1,-1.8%
18,COc1ccc(NC(=O)Cn2nnc(C(=O)NCCc3ccc(OC)c(OC)c3)c2N)cc1,4.1%
19,Cn1nc(-c2ccccc2)c(-c2nc(-c3ccc(Cl)cc3)no2)c1Cl,-16.4%
20,CSCCC(NC(=O)c1ccc(=O)n(C)n1)c1nc2ccccc2[nH]1 (centres undefined),8.7%
21,O=c1c2ccccc2nnn1CSc1nnnn1-c1ccccc1,74.2% (active)
22,C/C(=N/NC(=O)c1cc(Cl)ccc1O)C12CC3CC(CC(C3)C1)C2,0.2%

row,Structure (SMILES),inhibition
1,c1ccc(-n2ncc3c2ncn2c(C4CCCCC4)nnc32)cc1,-4.4%
2,COC(=O)c1ccc(NC(=O)c2ccccc2NS(=O)(=O)c2ccccc2)cc1,41.7%
3,Cc1ccc(-c2csc(NC(=O)c3cccs3)n2)cc1,-2.3%
4,COC(=O)c1cnn2c(C(F)(F)F)cc(-c3ccco3)nc12,-9%
5,Brc1cccc(-c2nnc3n2CCC3)c1,-4.8%
6,CCOC(=O)c1cccc(NC(=O)CCc2c(C)nc3ncnn3c2C)c1,2.3%
7,Cn1ncc2c(Nc3cccc4ccccc34)ncnc21,12.9%
8,Cc1ccc(S(=O)(=O)C(C#N)c2nc3ccccc3nc2N2CCCC2)cc1C (centres undefined),96.8% (active)
9,O=C1c2ccncc2C(=O)N1C1CCCCC1,-1.7%
10,Cc1ccc(SCC2=NNC(=O)C2)cc1,7.6%
11,Cn1ccs/c1=N\S(=O)(=O)c1ccc(C(C)(C)C)cc1,65% (active)
12,CCC(=O)N(C)C(c1ccccc1Cl)c1nnnn1-c1c(C)cccc1C (centres undefined),11.1%
13,COc1ccc(-c2cc(C(=O)n3cnc4ccccc43)c3ccccc3n2)cc1,74.8% (active)
14,CN(c1ccc(C(=O)NCc2ccccn2)cc1)S(C)(=O)=O,14.5%
15,C/C(=C\C(=O)c1cccnc1)Nc1ccc(C)c(C)c1,37.2%
16,COc1ccc(-n2c(SCC(=O)OC(C)C)nnc2-c2ccccn2)cc1,12%
17,Cc1ccc(-n2ncc3c2ncn2nc(-c4ccco4)nc32)c(C)c1,4.8%
18,Cc1nn(-c2ccccn2)c2c1C(c1ccncc1)C1=C(CC(C)(C)CC1=O)N2 (centres undefined),98.7% (active)
19,CC(C)C(NC(=O)c1cccc(S(=O)(=O)N2CCOCC2)c1)C(=O)NCCc1ccccn1 (centres undefined),-13.9%
20,CCn1nnc(NC(=O)c2cc(Cl)c(OC)c(Cl)c2)n1,61.3% (active)
21,Cc1ccnc(N2CCC(C(=O)NC3CCCCCC3)CC2)n1,94.4% (active)
22,COc1ccc(OCCCON2C(=O)c3ccccc3C2=O)cc1,26.4%

row,Structure (SMILES),inhibition
1,CCCNC(=O)N1CCN(C(=O)NCCC)CC1,4.5%
2,COCC(=O)Nc1ccc(Br)cc1,13%
3,COc1ccc(CCNC(=O)COC(=O)c2ccc[nH]c2=O)cc1,-10.2%
4,Cc1oc(CC(C)C)c(CN2CCCC2)c1C(=O)O,-15.6%
5,CCOc1c2ccc(C(=O)NCc3ccc(OC(F)(F)F)cc3)cc2nn1C,13.9%
6,O=C(CCSCCc1ccccn1)Nc1nccs1,82.6% (active)
7,CCCSC1=C(C#N)C(c2ccccc2C)C(C(=O)OC)C(=O)N1 (centres undefined),41%
8,Cc1ccc(N2C(=O)CC(Sc3ncn[nH]3)C2=O)cc1 (centres undefined),5.4%
9,CCOC(=O)c1nc(N)sc1C(=O)OCC,-0.6%
10,COc1ccc(C)cc1-n1nnnc1SCC(=O)c1cc(C)n(Cc2ccco2)c1C,98.7% (active)
11,Cc1ccc2nc(S(=O)(=O)O)[nH]c2c1,-14.4%
12,CCCSC(=S)NC1CCS(=O)(=O)C1 (centres undefined),13.9%
13,COc1cccc(Nc2ncccc2C(=O)O)c1,-9.2%
14,CCCc1nc(-c2ccccc2O)n(-c2ccccc2)n1,34%
15,COc1ccc(OC)c(CNC(=O)C2CCCN(c3nc4ccccc4o3)C2)c1 (centres undefined),17.2%
16,COc1ccc(C(c2nnnn2Cc2cccs2)N2CCN(c3ccccc3)CC2)cc1OC (centres undefined),69.8% (active)
17,CC(C)NC(=O)NC(=O)COC(=O)c1ccc(NC(=O)CC#N)cc1,0.7%
18,Cc1cccc(N2CCN(Cc3c(C)n(C)n(-c4ccccc4)c3=O)CC2)c1C,15.2%
19,Cc1ccc(S(=O)(=O)N2CCC(C(=O)N[C@@H](C)C(=O)NCCc3ccccc3)CC2)cc1,10.5%
20,CCOc1ccccc1Oc1cn[nH]c1-c1ccc(OC)cc1O,100% (active)
